Laboratory results published in PubChem BioAssay (NCATS).
Inconclusive results are not listed. Calls of active or inactive are those of the source. Calls come from the whole dose curve; as a rule, active = well fitted curve in the direction sought with a large enough effect; inconclusive = small, poorly fitted or top-dose-only effect, or another doubt; inactive = no such curve, though single readings can be large; an effect the other way counts as inactive or inconclusive.

Columns and labels:
[1] = tested on: NIH3T3; experiment: Cytotoxic Profiling of Annotated Libraries Using Quantitative High-Throughput Screening (AID 1296008); conditions: Five cell lines viability, CellTiter-Glo ATP luminescence, 48-72 h; max response: active compounds read low; note: nearly all actives have a fitted effect of over 60% in size
Summary of the method: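 Compounds were pin-transferred onto cells and incubated 48 or 72 hr at 37 degree Celsius, 95% humidity. CellTiter-Glo was added, plates sat 10 min at room temperature, then ATP-coupled luminescence was imaged as the viability read-out.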

[2] = tested on: HACAT; experiment: qHTS assay to identify novel small-molecules to repurpose for Merkel cell carcinoma treatment (AID 1296009); conditions: MCC and control cell lines, CellTiter-Glo viability, 72 h; at 44.8 µM (top of the series) unless noted; note: nearly all actives have a fitted effect of over 60% in size
Summary of the method: (§1)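 qHTS format: cells treated with library compounds in DMSO across 8 (NPC) or 11 (MIPE) concentrations. Readout after 72 hr at 37 degree celsius was CellTiter-Glo luminescence.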

[3] = tested on: MCC-13; experiment: as above; conditions: MCC and control cell lines, CellTiter-Glo viability, 72 h; series mostly up to 46 µM
Summary of the method: as §1

[4] = tested on: MCC-26; experiment: as above; conditions: MCC and control cell lines, CellTiter-Glo viability, 72 h; series mostly up to 46 µM
Summary of the method: as §1

[5] = tested on: MKL-1; experiment: as above; conditions: MCC and control cell lines, CellTiter-Glo viability, 72 h; series mostly up to 46 µM
Summary of the method: as §1

[6] = tested on: MKL-2; experiment: as above; conditions: MCC and control cell lines, CellTiter-Glo viability, 72 h; series mostly up to 46 µM
Summary of the method: as §1

[7] = tested on: UISO; experiment: as above; conditions: MCC and control cell lines, CellTiter-Glo viability, 72 h; series mostly up to 46 µM
Summary of the method: as §1

[8] = tested on: WaGa; experiment: as above; conditions: MCC and control cell lines, CellTiter-Glo viability, 72 h; series mostly up to 46 µM
Summary of the method: as §1

[9] = tested on: C33A; experiment: Primary qHTS to identify gynecologic anti-cancer compounds using libraries of approved drugs and bioactive compounds (AID 1345084); conditions: Gynecologic cancer cell panel viability, ATPlite luminescence, 48 h; series mostly up to 57.5 µM; note: nearly all actives have a fitted effect of over 55% in size
Summary of the method: (§2)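 Five-point cytotoxicity, 48 h drug exposure at 37 C, 5% CO2, on cells seeded 16 h beforehand. ATP content read by ATPlite luminescence.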

[10] = tested on: CAOV3; experiment: as above; conditions: Gynecologic cancer cell panel viability, ATPlite luminescence, 48 h; series mostly up to 57.5 µM
Summary of the method: as §2

[11] = tested on: CASKI; experiment: as above; conditions: Gynecologic cancer cell panel viability, ATPlite luminescence, 48 h; series mostly up to 57.5 µM
Summary of the method: as §2

[12] = tested on: Es-2; experiment: as above; conditions: Gynecologic cancer cell panel viability, ATPlite luminescence, 48 h; series mostly up to 57.5 µM
Summary of the method: as §2

[13] = tested on: HeLa; experiment: as above; conditions: Gynecologic cancer cell panel viability, ATPlite luminescence, 48 h; series mostly up to 57.5 µM
Summary of the method: as §2

[14] = tested on: Hek293T; experiment: as above; conditions: Gynecologic cancer cell panel viability, ATPlite luminescence, 48 h, control line for the selectivity index; series mostly up to 57.5 µM
Summary of the method: as §2

[15] = tested on: JEG-3; experiment: as above; conditions: Gynecologic cancer cell panel viability, ATPlite luminescence, 48 h; series mostly up to 57.5 µM
Summary of the method: as §2

[16] = tested on: OV90; experiment: as above; conditions: Gynecologic cancer cell panel viability, ATPlite luminescence, 48 h; series mostly up to 57.5 µM
Summary of the method: as §2

[17] = tested on: PA-1; experiment: as above; conditions: Gynecologic cancer cell panel viability, ATPlite luminescence, 48 h; series mostly up to 57.5 µM
Summary of the method: as §2

[18] = tested on: SKOV3; experiment: as above; conditions: Gynecologic cancer cell panel viability, ATPlite luminescence, 48 h; series mostly up to 57.5 µM
Summary of the method: as §2
% is set by controls: 0 for no effect and ±100 for the full control effect.

Cc1cc(O)c2c(O)c3c(O)cccc3cc2c1
inactive: max response [1] -2.19% | outcome [2] | Potency [3] | Potency [4] | Potency [5] | Potency [6] | Potency [7] | Potency [8] | Potency [9] | Potency [10] | Potency [11] | Potency [12] | Potency [13] | Potency [14] | Potency [15] | Potency [16] | Potency [17]

CCC(C(=O)OCCN1CCOC(c2ccccc2)C1C)c1ccccc1 (configuration not stated)
inactive: max response [1] -22.2% | outcome [2] | Potency [3] | Potency [4] | Potency [5] | Potency [6] | Potency [7] | Potency [8] | Potency [9] | Potency [10] | Potency [11] | Potency [12] | Potency [13] | Potency [14] | Potency [15] | Potency [16] | Potency [17] | Potency [18]

CSc1ccc(/C=C2/C(C)=C(CC(=O)O)c3cc(F)ccc32)cc1
inactive: max response [1] -3.24% | outcome [2] | Potency [3] | Potency [4] | Potency [5] | Potency [6] | Potency [7] | Potency [8] | Potency [9] | Potency [10] | Potency [11] | Potency [12] | Potency [13] | Potency [14] | Potency [15] | Potency [16] | Potency [17] | Potency [18]

CC(=O)Nc1c(I)c(NC(C)=O)c(I)c(C(=O)O)c1I
inactive: max response [1] 4.63% | outcome [2] | Potency [3] | Potency [4] | Potency [5] | Potency [6] | Potency [7] | Potency [8] | Potency [9] | Potency [10] | Potency [11] | Potency [12] | Potency [13] | Potency [14] | Potency [15] | Potency [16] | Potency [17] | Potency [18]

CCCCCCn1c(=O)c2c(ncn2C)n(C)c1=O
inactive: max response [1] 1.26% | outcome [2] | Potency [3] | Potency [4] | Potency [5] | Potency [6] | Potency [7] | Potency [8] | Potency [9] | Potency [10] | Potency [11] | Potency [12] | Potency [13] | Potency [14] | Potency [15] | Potency [16] | Potency [17] | Potency [18]

O=C(O)c1[nH]n(-c2ccc(S(=O)(=O)O)cc2)c(=O)c1N=Nc1ccc(S(=O)(=O)O)cc1
inactive: max response [1] -0.37% | outcome [2] | Potency [3] | Potency [4] | Potency [5] | Potency [6] | Potency [7] | Potency [8] | Potency [9] | Potency [10] | Potency [11] | Potency [12] | Potency [13] | Potency [14] | Potency [15] | Potency [16] | Potency [17] | Potency [18]

CCCC(CCC)(C(=O)OCC)C(=O)OCC
inactive: max response [1] 4.44% | outcome [2] | Potency [3] | Potency [4] | Potency [5] | Potency [6] | Potency [7] | Potency [8] | Potency [9] | Potency [10] | Potency [11] | Potency [12] | Potency [13] | Potency [14] | Potency [15] | Potency [16] | Potency [17] | Potency [18]

Cc1ccc(O)cc1
inactive: max response [1] 0.99% | outcome [2] | Potency [3] | Potency [4] | Potency [5] | Potency [6] | Potency [7] | Potency [8] | Potency [9] | Potency [10] | Potency [11] | Potency [12] | Potency [13] | Potency [14] | Potency [15] | Potency [16] | Potency [17]

O=C(OCC1(COC(=O)c2cccnc2)CCCC(COC(=O)c2cccnc2)(COC(=O)c2cccnc2)C1O)c1cccnc1
inactive: max response [1] -1.33% | outcome [2] | Potency [3] | Potency [4] | Potency [5] | Potency [6] | Potency [7] | Potency [8] | Potency [9] | Potency [10] | Potency [11] | Potency [12] | Potency [13] | Potency [14] | Potency [15] | Potency [16] | Potency [17] | Potency [18]

Nc1ccc([N+](=O)[O-])c(C(F)(F)F)c1
inactive: max response [1] 0.447% | outcome [2] | Potency [3] | Potency [4] | Potency [5] | Potency [6] | Potency [7] | Potency [8] | Potency [9] | Potency [10] | Potency [11] | Potency [12] | Potency [13] | Potency [14] | Potency [15] | Potency [16] | Potency [17]

O=C(COCCOCCOCC(=O)Nc1c(I)cc(I)c(C(=O)O)c1I)Nc1c(I)cc(I)c(C(=O)O)c1I
inactive: max response [1] 4.72% | outcome [2] | Potency [3] | Potency [4] | Potency [5] | Potency [6] | Potency [7] | Potency [8] | Potency [9] | Potency [10] | Potency [11] | Potency [12] | Potency [13] | Potency [14] | Potency [15] | Potency [16] | Potency [17] | Potency [18]

CC(C)OP(=O)(CP(=O)(OC(C)C)OC(C)C)OC(C)C
inactive: max response [1] -2.18% | outcome [2] | Potency [3] | Potency [4] | Potency [5] | Potency [6] | Potency [7] | Potency [8] | Potency [9] | Potency [10] | Potency [11] | Potency [12] | Potency [13] | Potency [14] | Potency [15] | Potency [16] | Potency [17] | Potency [18]

Cc1ncc(CO)c(CO)c1O
inactive: max response [1] -3.24% | outcome [2] | Potency [3] | Potency [4] | Potency [5] | Potency [6] | Potency [7] | Potency [8] | Potency [9] | Potency [10] | Potency [11] | Potency [12] | Potency [13] | Potency [14] | Potency [15] | Potency [16] | Potency [17] | Potency [18]

CC(=O)N(c1onc(C)c1C)S(=O)(=O)c1ccc(N)cc1
inactive: max response [1] -5.11% | outcome [2] | Potency [3] | Potency [4] | Potency [5] | Potency [6] | Potency [7] | Potency [8] | Potency [9] | Potency [10] | Potency [11] | Potency [12] | Potency [13] | Potency [14] | Potency [15] | Potency [16] | Potency [17] | Potency [18]

Cc1cnc(NS(=O)(=O)c2ccc(N)cc2)nc1
inactive: max response [1] 2.98% | outcome [2] | Potency [3] | Potency [4] | Potency [5] | Potency [6] | Potency [7] | Potency [8] | Potency [9] | Potency [10] | Potency [11] | Potency [12] | Potency [13] | Potency [14] | Potency [15] | Potency [16] | Potency [17] | Potency [18]
